About 83,000 compounds went through this panel and 20% of them were active in at least one assay; those are over-represented in the sample as a whole.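 96-well plates, one dose, 48 hours. Percent growth reported; active if below 10.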 Unmarked numbers belong to inactive results. The source made the active and inactive calls.
Tests used:
Assay in all cases: NCI-60 one-dose screen, 48 h (100 = growth as untreated, 0 = no growth, -100 = all killed)
Conditions in all cases: 10 µM unless noted
[1] = test system: NCI-H23 lung
[2] = test system: NCI-H226 lung
[3] = test system: NCI-H322M lung
[4] = test system: HOP-62 NSCLC
[5] = test system: NCI-H460 lung
[6] = test system: HOP-92 NSCLC
[7] = test system: NCI-H522 lung
[8] = test system: A549/ATCC NSCLC
[9] = test system: 786-0 renal
[10] = test system: COLO 205 colon
[11] = test system: DU-145 prostate
[12] = test system: K-562 leukemia
[13] = test system: MALME-3M melanoma
[14] = test system: MDA-MB-231 breast
[15] = test system: RXF 393 renal
[16] = test system: SF-268 CNS
[17] = test system: SF-295 CNS
[18] = test system: SF-539 CNS
[19] = test system: UACC-257 melanoma
[20] = test system: M14 melanoma

SMILES | growth [1] | growth [2] | growth [3] | growth [4] | growth [5] | growth [6] | growth [7] | growth [8] | growth [9] | growth [10] | growth [11] | growth [12] | growth [13] | growth [14] | growth [15] | growth [16] | growth [17] | growth [18] | growth [19] | growth [20]
CCN(CC)c1ccc(N2C(=O)/C(=C/c3cccs3)SC2=S)cc1 | 94.8% | 93.7% | 91.7% | 106% | 97.8% | 6.63% (active) | 82.9% | 92% | 95.6% | 101% | 100% | 94% | 84.2% | 91.3% | 98.3% | 92.1% | 99.6% | 94.3% | 80.6% | 95.4%
O=C(O)CCCn1c(SCc2c(Cl)cccc2Cl)nc2ccsc2c1=O | 33.6% | 43.4% | 48.3% | 45.2% | 10.2% | 24.5% | -3.68% (active) | 34.4% | 23.9% | 3.82% (active) | 3.54% (active) | 9.27% (active) | 47.7% | 42% | -27.9% (active) | 39.5% | 14.6% | -20.1% (active) | 68.4% | -11.1% (active)
O=C(/C=C/c1cccc(Cl)c1)c1cccc(OCCCCOc2cccc(C(=O)/C=C/c3cccc(Cl)c3)c2)c1 | 89.3% | 99.7% | 92.2% | 107% | 98.7% | 78.6% | 88.7% | 85.4% | 98.8% | 76% | 97.4% | 91.4% | 96.8% | 97.1% | 89.9% | 96.6% | 103% | 96.6% | 89.7% | 85.5%
CCOC(=O)C/C(=N\Nc1cc(=O)[nH]c2ccc(Cl)cc12)C(=O)OCC | 95.3% | 98.2% | 91.3% | 101% | 103% | 87.5% | 105% | 100% | 106% | 121% | 106% | 43.9% | 95.8% | 98.8% | 110% | 98.6% | 103% | 98.8% | 105% | 95.5%
CCN(CCO)CC(C)Nc1ccc([N+](=O)[O-])c2sc3ccccc3c(=O)c12 (stereo not given) | 40.2% | 14.4% | 15.6% | 36.9% | 9.73% (active) | -0.953% (active) | 15.3% | 12.2% | 34.3% | 15% | 41.3% | 12.5% | 13.4% | 48.8% | 9.27% (active) | 36.1% | 17.4% | 25% | 31.5% | 29.3%
COc1ccc(C2=CN3CC=CCC3CC2=O)cc1 (stereo not given) | 106% | 99.9% | 113% | 87.8% | 108% | 92.1% | 66.9% | 75% | 101% | 113% | 100% | 105% | 116% | 98.3% | 100% | 101% | 104% | 104% | 71.6% | 99.5%
Cn1cc(C(=O)c2nc(-c3c[nH]c4ccc(Br)cc34)no2)c2cc(Br)ccc21 | 83% | 102% | 73.4% | 78.4% | 12.5% | 83.9% | 84.2% | 32.1% | 99.4% | 93.3% | 3.08% (active) | 37.7% | 43.7% | 45.9% | 96.4% | 55.9% | 88.4% | 88.7% | 109% | 47%
CC(C)(C)C(=O)/C=C/c1ccc([N+](=O)[O-])cc1 | 85.7% | 69.6% | 103% | 103% | 97.9% | 67.5% | 40% | 66.8% | 97.5% | 82.5% | 80.2% | 13.3% | 103% | 81.2% | 93.7% | 90.1% | 93.3% | 86.9% | 50% | 70.9%
CCN=C1C=CC(=C(c2ccc(N(C)C)cc2)c2ccc(N(C)C)cc2)c2ccccc21 | -5.87% (active) | -7.49% (active) | -30.1% (active) | -55.5% (active) | -36.8% (active) | -21.5% (active) | -36.8% (active) | 1.14% (active) | -11% (active) | -79% (active) | 1.96% (active) | 10.9% | -48.4% (active) | -12% (active) | -29.2% (active) | -8.78% (active) | -37.5% (active) | -57.4% (active) | -10.1% (active) | -42.2% (active)
Nc1ccc([N+](=O)[O-])cc1N=C/C=C/c1ccccc1 | 76.9% | 72% | 87.8% | 88% | 54% | 82.2% | 10.8% | 72.7% | 78.6% | 65.5% | 77.4% | 29.5% | 138% | 47.6% | 85.1% | 51.4% | 109% | 79% | 86.5% | 68.4%
Cn1ncc2ccc(-c3nc(-c4ccccc4)[nH]c3-c3n[nH]c(=O)n3C3CC3)cc21 | 93.7% | 97.7% | 111% | 95.1% | 99.4% | 61.3% | 81.5% | 93.7% | 88.8% | 109% | 106% | 101% | 95.6% | 98% | 106% | 102% | 101% | 97.6% | 94.9% | 88.4%
CCc1cccc(Sc2cc(C(=O)N3Cc4ccc(OCCN(C)C)cc4C3)ccc2O)c1 | 41.2% | 89.3% | 62.9% | 71.5% | 38.9% | 57.1% | 66.8% | 43.1% | 70.6% | 109% | 38.9% | 22% | 57.3% | 80% | 72.2% | 63.8% | 78.4% | 89% | 63.3% | 78.1%
CCCCCCOC(=O)CC1=C(C)/C(=C/c2[nH]c(-c3ccc[nH]3)cc2OC)N=C1C | -29.3% (active) | -30.6% (active) | 11.2% | -37.8% (active) | -23% (active) | -27.7% (active) | -49.5% (active) | -6.96% (active) | -51.8% (active) | -82.9% (active) | 5.68% (active) | -33.6% (active) | -74% (active) | -50.7% (active) | -56.1% (active) | -20.8% (active) | -60.4% (active) | -71.3% (active) | -63.9% (active) | -86.2% (active)
CC(C)(CO)N(CCO)CCO | 97.3% | 94% | 95.4% | 110% | 110% | 78.9% | 95.9% | 114% | 102% | 123% | 118% | 101% | 105% | 104% | 104% | 104% | 108% | 97.4% | 116% | 108%
Nc1nc(C(=O)N/N=C/c2ccc(N3CCOCC3)cc2)nn1-c1ccc(S(N)(=O)=O)cc1 | 100% | 96.7% | 106% | 103% | 110% | 97.7% | 101% | 100% | 95.7% | 120% | 105% | 94% | 107% | 115% | 108% | 99% | 104% | 105% | 107% | 103%
